Here are results for five compounds from PubChem BioAssay.

Assay [1] in a line: yeast TOR pathway RPL19A-GFP modulators, primary screen, cell-based, S. cerevisiae, multiplex flow cytometry (AID 1862; in the data active = percent of DMSO control GFP below about 86%;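 also: lower values mimic rapamycin by blocking the RPL19A rise seen in DMSO cells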). The settings on record: S. cerevisiae RPL19A-GFP strain, flow cytometry fluorescence, 3 h; at 10 µM; stronger effect = lower value. (In general: Flow cytometry measures light scatter and fluorescence of single cells or particles in a stream.)
A short description of assay [2]: modulators of MEP2-GFP levels in yeast, primary screen, S. cerevisiae, multiplex flow cytometry (AID 1867;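 active = GFP response, as percent of the DMSO control, above the screen-wide mean plus 3 SD, about 139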;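 also: median GFP channel fluorescence of barcode-gated MEP2-GFP cells measured by flow cytometry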). Particulars: S. cerevisiae MEP2-GFP strain, 3 h, at 10 µM, stronger effect = higher value, 100% means same as DMSO wells.
Assay [3] is described as follows: modulators of CIT2-GFP expression in yeast, primary screen, S. cerevisiae, GFP fusion, multiplex flow cytometry (AID 1870).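 Also: barcoded CIT2-GFP strain pooled with four other GFP strains with rapamycin as positive control; median GFP fluorescence per well over plate mean of DMSO wells so 100% = DMSO.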 Particulars: 3 h, at 10 µM, stronger effect = higher value.
The nature of assay [4]: modulators of LAP4-GFP expression in yeast, primary screen, S. cerevisiae, multiplex flow cytometry (AID 1873;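 active = GFP signal, as percent of the solvent control, above the screen mean plus 3 SD, about 149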). The settings on record: 3 h, at 10 µM, stronger effect = higher value.
Assay [5] can be described thus: modulators of AGP1-GFP expression in yeast TOR pathway, primary screen, cell-based, multiplex flow cytometry, S. cerevisiae (AID 1887;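 active = GFP signal above the screen-wide mean plus 3 SD, that is over about 124.5% of the solvent control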;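 also: AGP1-GFP fusion strain of S. cerevisiae within a five-strain barcoded multiplex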). Particulars: 3 h, at 10 µM, stronger effect = higher value.
The nature of assay [6]: RPL19A-GFP modulators, yeast TOR pathway, confirmation, cell-based, S. cerevisiae, flow cytometry, cherry picks, mother/daughter gates (AID 2270;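 active = GFP response below 50% of the DMSO control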). The settings on record: S. cerevisiae RPL19A-GFP strain, 3 h, at 10 µM, stronger effect = lower value, 100 = same GFP as DMSO wells.
Assay [7] in a line: LAP4-GFP expression modulators in yeast, confirmation, cell-based, cherry picks, flow cytometry, mother/daughter gates (AID 2271;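 active = GFP response above 150% of the DMSO control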;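 also: ratio of sample to DMSO plate mean so 100% equals DMSO level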). Particulars: S. cerevisiae LAP4-GFP strain, 3 h, at 10 µM, stronger effect = higher value, 100 means same as DMSO control.
The nature of assay [8]: modulators of MEP2-GFP levels in yeast, confirmation, S. cerevisiae, flow cytometry GFP, cherry picks (AID 2272;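 active = GFP response above 150% of the DMSO control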;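 also: ratio of well signal to plate DMSO mean so 100% equals DMSO level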). The settings on record: S. cerevisiae MEP2-GFP strain, 3 h, at 10 µM, stronger effect = higher value.
Assay [9] can be described thus: modulators of CIT2-GFP expression in yeast, confirmation, S. cerevisiae, GFP fusion, cherry picks, mother/daughter gates (AID 2274;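 active = GFP response above 150% of the DMSO level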). The settings on record: S. cerevisiae CIT2-GFP strain, flow cytometry, 3 h, at 10 µM, stronger effect = higher value.
A short description of assay [10]: inhibitors of CD8+ T cell-vesicle binding, pilot screen, LFA-1/ICAM-1 modulator project, MLPCN validation set, flow cytometry (AID 2523;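 active = response below a set limit, under 55% cells CD8-positive and vesicle-bound, and CD8 cells' 90th-percentile brightness under 279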;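 as to vesicle binding response: mean PE anti-B7-1 fluorescence of CD8+ cells relative to row control; 100% = QL9-loaded vesicles with DMSO vehicle in the same plate row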). Particulars: 2C mouse CD8+ T cells, at 7 µM, stronger effect = lower value; double positive events: measured here: CD8+/vesicle+ event percentage.
Setting [11] is: measured here: daughter cell gate.
The mark [12] stands for this setting: measured here: mother cell gate.
[13] abbreviates: measured here: daughter cell gate response.
Setting [14] is: measured here: mother cell gate response.

Results filed as inconclusive are left out. Active and inactive are the calls of the source.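 The calls were made as follows, unless noted: active = percent response above a set limit, the screen-wide mean plus 3 SD (cut at about 130% in these data); inactive = the rest.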

Regarding `CC(NCCc1ccc(O)cc1)C(O)c1ccc(O)cc1` (stereo not given), the percent of DMSO control GFP in assay [1] is 92.4% (inactive). Moreover, the GFP response vs DMSO in assay [2] is 144% (active); in [4] it was 80.9% (inactive); in assay [6] it was 93% (inactive); in assay [6] (setting [11]), 91.6%; in assay [6] (setting [12]), 94.1%; in assay [8] it was 100% (inactive). Further, the percent response of DMSO control in assay [3] is 91.3% (inactive). The GFP response, % of DMSO in assay [5] is 93.1% (inactive); in [9], 101% (inactive); in assay [9] (setting [11]), 101%; in assay [9] (setting [12]), 103%. For the same compound, the values for the GFP response relative to DMSO in assay [7], in assay [7] (setting [13]) and in assay [7] (setting [14]) were 97.9% (inactive), 96% and 98.3%, respectively. This compound registered a double positive events in [10] of 59%. For the same compound, the vesicle binding response in [10] was 174% (inactive).
Consider `COc1ccc(C2=CC(=O)C=CC2=O)cc1`, for which the percent of DMSO control GFP in assay [1] was 84.7% (active). The GFP response vs DMSO was 105% (inactive) in assay [2]; 144% (inactive) in assay [4]; 109% (inactive) in assay [6]; 114% in assay [6] (setting [11]); 104% in assay [6] (setting [12]); 117% (inactive) in assay [8]. The percent response of DMSO control in assay [3] was 68.5% (inactive). The GFP response, % of DMSO in [5] was 91.9% (inactive); in assay [9], 108% (inactive); in assay [9] (setting [11]), 111%; in [9] (setting [12]), 103%. In addition, the GFP response relative to DMSO in assay [7] is 119% (inactive); in assay [7] (setting [13]), 120%; in assay [7] (setting [14]), 122%. Moreover, the double positive events in assay [10] was 64.5%. For the same compound, in assay [10], the vesicle binding response is 146% (inactive).
For the compound `C[C@H]1C[C@@H]2[C@H]([C@@H](O)C[C@@]3(C)[C@H]2CC[C@]3(O)C(=O)CO)[C@@]2(C)C=CC(=O)C=C12`, the percent of DMSO control GFP in assay [1] was 85.8% (active). The GFP response vs DMSO in [2] is 145% (active); in assay [4] it was 80.3% (inactive); in assay [6] it was 96.6% (inactive); in assay [6] (setting [11]) it was 96.6%; in [6] (setting [12]), 96.6%; in assay [8], 105% (inactive). Moreover, the percent response of DMSO control in assay [3] is 93.9% (inactive). The GFP response, % of DMSO in assay [5] was 83.6% (inactive); in assay [9] it was 99.7% (inactive); in assay [9] (setting [11]) it was 99.1%; in assay [9] (setting [12]), 98.5%. The GFP response relative to DMSO in [7] was 103% (inactive); in assay [7] (setting [13]) it was 102%; in assay [7] (setting [14]), 99.3%. Moreover, the double positive events in assay [10] worked out at 77.3%. In addition, the vesicle binding response in [10] was 227% (inactive).
With `NS(=O)(=O)c1cc2c(cc1C(F)(F)F)NC(Cc1ccccc1)NS2(=O)=O` (stereo not given), the percent of DMSO control GFP in assay [1] is 89.8% (inactive). The GFP response vs DMSO in [2] was 140% (active); in [4] it was 82.5% (inactive); in [6], 95% (inactive); in assay [6] (setting [11]), 96%; in assay [6] (setting [12]), 97.1%; in [8], 97.5% (inactive). The percent response of DMSO control in assay [3] was 106% (inactive). The GFP response, % of DMSO in assay [5] is 90.8% (inactive); in [9], 102% (inactive); in [9] (setting [11]), 104%; in [9] (setting [12]), 104%. Also, the GFP response relative to DMSO in [7] was 97.7% (inactive); in assay [7] (setting [13]), 96.5%; in assay [7] (setting [14]), 97.5%. The double positive events in assay [10] amounted to 64.3%. Also, in assay [10], the vesicle binding response was 176% (inactive).
For the compound `CC(=O)[C@@]1(O)CC[C@H]2[C@@H]3CCC4=CC(=O)CC[C@]4(C)[C@H]3[C@@H](O)C[C@@]21C`, the percent of DMSO control GFP in [1] is 104% (inactive). For the same compound, the GFP response vs DMSO in assay [2] is 95.9% (inactive); in assay [4] it was 90.3% (inactive); in assay [6], 99.3% (inactive); in assay [6] (setting [11]), 99.3%; in [6] (setting [12]), 99.7%; in [8], 102% (inactive). In addition, the percent response of DMSO control in assay [3] is 94.9% (inactive). In addition, the GFP response, % of DMSO in [5] was 96.4% (inactive); in [9], 96.4% (inactive); in assay [9] (setting [11]), 98.3%; in [9] (setting [12]), 94.5%. Further, the GFP response relative to DMSO in assay [7] was 97.7% (inactive); in assay [7] (setting [13]) it was 97.9%; in assay [7] (setting [14]) it was 96.5%. Further, the double positive events in [10] is 56.2%. In addition, the vesicle binding response in assay [10] was 182% (inactive).
